Results reported in PubChem BioAssay AID485281 (National Center for Advancing Translational Sciences (NCATS), 2010).
Hit rate of the full screen: of about 350,000 compounds, about 260 (0.074%) were called active. Not shown: some 8% with an inconclusive outcome. This is one part of a sample in which actives are shown more often than they occur. Calls follow the shape of the dose curve; as a rule, active = well fitted inhibition curve with a large enough effect; inconclusive = small, poorly fitted or top-dose-only effect; inactive = no such curve, though single readings can be large or run the other way.

target: Ferritin light chain (Equus caballus) (UniProt P02791); assay: qHTS Assay for Identification of Novel General Anesthetics; conditions: apoferritin/1-aminoanthracene competitive binding, fluorescence; series mostly up to 77.5 µM; activity change, negative = displacement: at the top concentration; also: nearly all actives have a fitted effect of over 20% in size
Sequence (P02791 2-175 limits assumed): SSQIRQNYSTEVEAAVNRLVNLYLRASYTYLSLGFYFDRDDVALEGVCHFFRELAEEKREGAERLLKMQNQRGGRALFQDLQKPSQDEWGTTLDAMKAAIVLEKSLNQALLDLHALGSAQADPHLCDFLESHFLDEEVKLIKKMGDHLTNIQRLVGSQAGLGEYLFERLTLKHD
Description: Source: NIH Chemical Genomics Center [NCGC]
Assay Submitter: Roderic Eckenhoff, University of Pennsylvania
Screening Center PI: Christopher P. Austin, NIH
Probe Development: NIH Chemical Genomics Center [NCGC]
Anesthetic development has remained a largely empirical process. There are growing concerns about the cognitive effects of known general anesthetics and acceleration of the onset of neurodegenerative disease. The compounds' toxicity and multiple specific binding targets in the mammalian brain [4] has made them less attractive as drug leads. In this assay, a GABAergic mimetic model system, apoferritin and a profluorescent 1-aminoanthracene ligand (1-AMA), was used to construct a competitive binding assay for identification of novel general anesthetics. The assay was validated for 1-AMA using other known anesthetics, such as isoflurane (CID:3763) and propofol (CID: 4943), [6].
[1] S.L. Bianchi, T. Tran, C. Liu, S. Lin, Y. Li, J.M. Keller, R.G. Eckenhoff, and M.F. Eckenhoff, Brain and behavior changes in 12-month-old Tg2576 and nontransgenic mice exposed to anesthetics. Neurobiol Aging 29 (2008) 1002-10.
[2] Z. Xie, Y. Dong, U. Maeda, R.D. Moir, W. Xia, D.J. Culley, G. Crosby, and R.E. Tanzi, The inhalation anesthetic isoflurane induces a vicious cycle of apoptosis and amyloid beta-protein accumulation. J Neurosci 27 (2007) 1247-54.
[3] P. Honegger, and J.M. Matthieu, Selective toxicity of the general anesthetic propofol for GABAergic neurons in rat brain cell cultures.
[4] M.F. Eckenhoff, K. Chan, and R.G. Eckenhoff, Multiple specific binding targets for inhaled anesthetics in the mammalian brain. J Pharmacol Exp Ther 300 (2002) 172-9.
[5] C.A. Butts, J. Xi, G. Brannigan, A.A. Saad, S.P. Venkatachalan, R.A. Pearce, M.L. Klein, R.G. Eckenhoff, and I.J. Dmochowski, Identification of a fluorescent general anesthetic, 1-aminoanthracene. Proc Natl Acad Sci U S A 106 (2009) 6501-6.
[6] W.A. Lea, J. Xi, A. Jadhav, L. Lu, C.P. Austin, A. Simeonov, and R.G. Eckenhoff, A high-throughput approach for identification of novel general anesthetics. PLoS One 4 (2009) e7150.
Three uL of reagents (free 1-AMA (50% saturated solution of 1-aminoanthracene
in PBS) in columns 3, 4 as negative control and 1-AMA/apoferritin mixture (10 uM horse-spleen apoferritin in 50% saturated 1-aminoanthracene in PBS) in columns 1, 2, 5-48) was dispensed into 1536-well Greiner black assay plates. Compounds (23 nL) were transferred via Kalypsys pintool equipped with 1,536-pin array (10 nL slotted pins, V&P Scientific, San Diego, CA). Titration of the positive control, propofol, were delivered via pin transfer from separate control plates to the 2nd column of each assay plate. The starting concentration of the control, dissolved in DMSO, was at 160 mM, followed by two-fold dilution points in duplicate, for a total of 16 concentrations. The plates were incubated for 10 min at room temperature, and then read on an EnVision HTS multilabel reader (Perkin-Elmer, Waltham, MA) (end point read, 3 min/plate) using Fura2 BFP excitation filter (380 nm, bandwidth 10 nm) and fluorescein emission filter (535 nm, bandwidth 25 nm) set. A LANCE/DELFIA dichroic mirror with a cutoff wavelength at 400 nm was used to maximize signal accuracy and strength. Vehicle-only plates, with DMSO being pin-transferred to the entire column 5-48 compound area, were inserted uniformly at the beginning and the end of each library in order to monitor for and record any shifts in the background. Activity was computed as the normalized fluorescence response relative to free 1-AMA and 1-AMA/apoferritin complex values. Concentration-effect relationships were derived by using curve fitting algorithms developed in-house (http://ncgc.nih.gov/pub/openhts/). A four parameter Hill equation was fitted to the concentration-response data by minimizing the residual error between the modeled and observed responses.
% is scaled to controls: 0 for no effect and ±100 for the full control effect.

| SMILES | activity change, negative = displacement |
| --- | --- |
| Cc1ccc(-c2nc(SCc3ccc(Br)cc3)n3[nH]c(=O)cc3n2)cc1 | 2.21% (inactive) |
| O=C(c1cnn(-c2ccc(F)cc2)c1-n1cccc1)N1CCN(c2ccc(F)cc2)CC1 | 5.79% (inactive) |
| CCOc1ccccc1C(=O)Nc1ccc2c(c1)N(C)C(=O)c1ccccc1S2 | -13.2% (inactive) |
| Nc1nc(SC23CC4CC(CC(C4)C2)C3)ns1 | -7.75% (inactive) |
| Cc1ccc(CN2CCc3nc(N4CCN(C)CC4)ncc3C2)cc1 | 11.3% (inactive) |
| O=C(CN1c2ccccc2S(=O)(=O)c2ccccc21)Nc1cccc(C(F)(F)F)c1 | 8.17% (inactive) |
| Cc1nn(C(C)C(=O)NCCc2ccccc2)c(=O)c2c1sc1ccccc12 (stereo unspecified) | 78.3% (inactive) |
| Cc1cc(C(=O)Nc2cccc(C(F)(F)F)c2)c2c(C)nn(-c3cccc(F)c3)c2n1 | 52.9% (inactive) |
| CCC(=O)N1CCc2cc(S(=O)(=O)NC(C(=O)NCCc3ccc(C)cc3)C(C)C)ccc21 (stereo unspecified) | -8.37% (inactive) |
| Cc1cccc(C(=O)Nc2ccc(-c3nc4ccccc4s3)c(C)c2)c1 | -9.88% (inactive) |
| COC(=O)c1cc(OCC(=O)NC2CCCc3ccccc32)cc(C(=O)OC)c1 (stereo unspecified) | 0.832% (inactive) |
| CCc1ccc(NC(=O)c2cc3c(=O)n(Cc4cccnc4)ccc3nc2C)cc1 | -2.71% (inactive) |
| COc1ccc(-c2cccc(NS(=O)(=O)c3cc(C)c(OC)c(C)c3C)c2)nn1 | -14.2% (inactive) |
| COc1ccc(Nc2ncc3c(n2)CCN(C(=O)OC(C)(C)C)C3)cc1 | -0.4% (inactive) |
| O=C(c1ccc(Br)cc1)N(Cc1cccs1)c1ccc(F)cc1 | 8.94% (inactive) |
| CCOc1ccc(NC(=O)CCc2c(C)nn(-c3ccc(N4CCCC4)nn3)c2C)cc1 | 42.2% (inactive) |
| Cc1ccc(C(=O)N2CCCC2)c(F)c1F | -14.7% (inactive) |
| CCn1c(C)c(C)c2cc(C(=O)NCCc3cc(OC)ccc3OC)ccc21 | -2.71% (inactive) |
| COc1ccc2c(c1)CCc1c(C(=O)Nc3cc(C)ccc3O)noc1-2 | -8.63% (inactive) |
| O=C(NCC(c1ccc2c(c1)OCO2)N1CCN(c2ccccc2)CC1)C(=O)Nc1ccccc1F (stereo unspecified) | -2.09% (inactive) |
| COc1cc2nc(SCc3ccc(F)cc3)n3nc(CCn4c(C)nc5ccccc54)nc3c2cc1OC | 26.5% (inactive) |
| Cc1cccc(N2CCN(c3ccc(C(=O)O)cc3NC(=O)c3ccccc3F)CC2C)c1 (stereo unspecified) | -15.5% (inactive) |
| CN(C)CCCn1c(-c2ccc(Cl)cc2)csc1=Nc1ccccc1 | 9.73% (inactive) |
| O=C(CCC(=O)N1CC2CCCN2c2ccccc21)NCc1ccccc1Cl (stereo unspecified) | -0.193% (inactive) |
| O=C(NCC12CC3CC(CC(C3)C1)C2)c1cc2nc(-c3ccccc3)cc(C(F)(F)F)n2n1 | -6.46% (inactive) |
| CN1CCN(c2oc(-c3ccc(COc4ccc(Cl)cc4)o3)nc2C#N)CC1 | -7.72% (inactive) |
